# From PubChem BioAssay (NCATS)
# Results filed as inconclusive are left out. Entries that show only a call come without a potency. A structure can be active in one record and inactive in another. Calls of active or inactive are those of the source. The call rests on the fitted dose curve; in most records, active means well fitted curve in the direction sought with a large enough effect; inconclusive means small, poorly fitted or top-dose-only effect, or another doubt; inactive means no such curve, though single readings can be large; an effect the other way counts as inactive or inconclusive.
# Key:
# [1] = biological target: Calcium and integrin-binding protein 1 (Homo sapiens) (UniProt Q99828); assay: Primary qHTS for Identification of Calcium Integrin Binding Protein 1 (CIB1) Competitor (AID 1508620); further: potency means the concentration at half of the fitted maximal effect;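 on activity change, negative = inhibition: GST tagged CIB1 binding a fluorescein labelled alphaIIb integrin peptide tracer; top concentration of the series differs between compounds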
# Method in brief: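 Fluorescence polarization competition: GST-tagged CIB1 (1 uM final) preincubated with compound 15 min at room temperature, then FITC-labelled alphaIIb peptide (100 nM final) added. After 15 min at room temperature, polarization read at Ex 480/Em 540.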
# [2] = qHTS to identify inhibitors of the type 1 interferon - major histocompatibility complex class I in skeletal muscle: primary screen against the NCATS Mechanism Interrogation Plate v5.0 (MIPE) Libary (AID 1347411); further: nearly all actives have a fitted effect of over 65% in size; further: potency means the concentration at half of the fitted maximal effect
# Method in brief: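 Cells were genome-edited human myoblasts carrying a HiBit tag on endogenous HLA-B. They were treated with IFN-beta (4.0 ng/ml) and titrated compounds (top 46 uM) for 24 hrs before lytic HiBiT detection.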
# [3] = biological target: Protein phosphatase 1D (Homo sapiens) (UniProt O15297); assay: RapidFire Mass Spectrometry qHTS Assay for Modulators of WT P53-Induced Phosphatase 1 (WIP1) (AID 1347424);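 further: amount of dephosphorylated VEPPL-S-QETFS peptide product formed by WIP1; series mostly up to about 63 µM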
# Method in brief: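 10 nM WIP1 preincubated with compounds 1 hr at room temperature in pH 7.5 Tris buffer with 30 mM MgCl2, 1 mM TCEP; 2 uM VEPPL-pS-QETFS phosphopeptide for 5 min, formic acid quench; dephosphorylated product quantified by RapidFire MS against labelled standard.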
# [4] = Primary qHTS for inhibitors of La Crosse Virus (LACV) - induced cell death in SH-SY5Y cells (AID 1508616); further: potency means the concentration at half of the fitted maximal effect;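 on activity change: top concentration of the series differs between compounds; higher means more rescue of cells from virus-induced death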
# Method in brief: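 Readout was luminescence from ATPLite 1step added after a 6-day LACV infection (0.01 MOI) of SH-SY5Y cells that had received pin-transferred compound 24 hr after seeding.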
# [5] = qHTS for inhibitors of adenylyl cyclases using a fission yeast platform: a pilot screen against the NCATS LOPAC library (AID 1347410)
# Method in brief: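 Read-out: fbp1-GFP fluorescence by laser scanning cytometry (488 nm laser), a gain of signal when AC/cAMP-PKA signalling is inhibited. Strain CHP2027 expressing AC9, GNAS and PDE4D2; compounds at up to 57 µM; 18 h, 30C.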
# [6] = biological target: Calcium and integrin-binding protein 1 (Homo sapiens) (UniProt Q99828); assay: Validation qHTS for Identification of Calcium Integrin Binding protein 1 (CIB1) Competitor (AID 1508618)
# Method in brief: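 Displacement of FITC-alphaIIb peptide (100 nM) from CIB1-GST (1 uM) is monitored by polarization in quantitative HTS format; buffer carries 5 mM CaCl2 and 125 mM NaCl at pH 7.4, incubations are at room temperature.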
# [7] = Validation qHTS assay for inhibitors of Activation Induced Cytidine Deaminase (AID): UDG Counterscreen signal (AID 1347427)
# Method in brief: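 Counterscreen read of UDG activity (2 U/mL, 4/3x) in the FRET deamination format with AID (1 uM, 4/3x), DJC20/DJC23 substrates (250 nM, 4x), 4 h at room temperature. NaOH stop, fluorescence at 560 ex/665 em.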
# [8] = biological target: Single-stranded DNA cytosine deaminase (Homo sapiens) (UniProt Q9GZX7); assay: Validation qHTS assay for inhibitors of Activation Induced Cytidine Deaminase (AID): AID signal (AID 1347429)
# Method in brief: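 In this coupled qHTS, AID deaminates a FRET-labelled ssDNA substrate in the presence of UDG over 4 hr at room temperature. Compounds span up to 114 uM final.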
# [9] = biological target: Protein phosphatase 1D (Homo sapiens) (UniProt O15297); assay: Rhodamine-PBP qHTS Assay for Modulators of WT P53-Induced Phosphatase 1 (WIP1) (AID 1347425)
# Method in brief: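 5 nM WIP1 + 10 uM Rh-PBP, 50 mM Tris pH 7.5, 30 mM MgCl2, 1 mM TCEP, 0.1 mM EGTA, BSA; cpds pinned, 1 hr RT; + 10 uM phosphopeptide; fluorescence 1-min reads x 11 min; delta = f1 - f0.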
# [10] = Counterscreen qHTS for small molecule stabilizers of the endoplasmic reticulum resident proteome: GLuc-NoTag assay (AID 1508627); further: potency means the concentration at half of the fitted maximal effect;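 on activity change, negative = inhibition: SH-SY5Y cells given compound then 100 nM thapsigargin to empty ER calcium; series mostly up to about 76 µM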
# Method in brief: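 SH-SY5Y cells stably expressing constitutively secreted GLuc without SERCaMP tag, exposed to compound for 19 hr, then to 100 nM thapsigargin for 4 hr at 37C. Medium luciferase was read by coelenterazine luminescence without lysis.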
# [11] = qHTS to identify inhibitors of the type 1 interferon - major histocompatibility complex class I in skeletal muscle: primary screen against the NCATS Pharmaceutical Collection (AID 1347407);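 further: luminescence of HiBiT knocked into endogenous HLA-B as interferon-induced MHC class I level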
# Method in brief: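 HLA-B HiBiT myoblasts, dexamethasone-free growth medium + 4 ng/ml IFN-b; compounds pinned 1 h after seeding, […] from 46 uM; 24 h, 37 C, 5% CO2; lytic HiBiT detection, 10 min RT, luminescence.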
# [12] = biological target: Calcium and integrin-binding protein 1 (Homo sapiens) (UniProt Q99828); assay: Confirmatory qHTS for Identification of Calcium Integrin Binding Protein 1 (CIB1) Competitor (AID 1508617); further: nearly all actives have a fitted effect of over 65% in size; further: potency means the concentration at half of the fitted maximal effect
# Method in brief: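 Confirmatory qHTS measures displacement of a FITC-alphaIIb peptide (100 nM) from CIB1-GST (1 uM) by fluorescence polarization. Calcium-containing HEPES buffer, pH 7.4; two 15 min room-temperature incubations.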
# [13] = Confirmatory qHTS for small molecule stabilizers of the endoplasmic reticulum resident proteome: Secreted ER Calcium Modulated Protein (SERCaMP) assay (AID 1508628);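 further: SH-SY5Y cells given compound 16 h then thapsigargin 100 nM for 4 h; series mostly up to about 76 µM; nearly all actives have a fitted effect of over 40% in size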
# Method in brief: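 We seeded SH-SY5Y-GLuc-SERCaMP cells, added compounds (three concentrations in the primary run, eleven up to 76.6 uM in confirmation), incubated 16 h, depleted ER calcium with thapsigargin, and read luciferase 4 h later.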
# Chain of Single-stranded DNA cytosine deaminase (Homo sapiens) (Q9GZX7 whole entry, looked up): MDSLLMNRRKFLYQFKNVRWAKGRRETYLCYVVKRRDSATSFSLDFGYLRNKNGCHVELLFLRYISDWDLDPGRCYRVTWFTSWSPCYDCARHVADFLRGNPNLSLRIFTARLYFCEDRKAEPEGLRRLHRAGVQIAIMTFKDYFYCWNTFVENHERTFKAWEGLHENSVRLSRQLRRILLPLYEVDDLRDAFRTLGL
# Chain of Calcium and integrin-binding protein 1 (Homo sapiens) (Q99828 whole entry, looked up): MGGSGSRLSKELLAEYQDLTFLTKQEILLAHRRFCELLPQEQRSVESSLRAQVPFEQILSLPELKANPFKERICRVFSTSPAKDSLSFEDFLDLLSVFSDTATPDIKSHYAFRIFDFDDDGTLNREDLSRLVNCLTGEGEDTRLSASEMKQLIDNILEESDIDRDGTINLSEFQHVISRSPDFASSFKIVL
# Chain of Protein phosphatase 1D (Homo sapiens) (O15297 whole entry, looked up): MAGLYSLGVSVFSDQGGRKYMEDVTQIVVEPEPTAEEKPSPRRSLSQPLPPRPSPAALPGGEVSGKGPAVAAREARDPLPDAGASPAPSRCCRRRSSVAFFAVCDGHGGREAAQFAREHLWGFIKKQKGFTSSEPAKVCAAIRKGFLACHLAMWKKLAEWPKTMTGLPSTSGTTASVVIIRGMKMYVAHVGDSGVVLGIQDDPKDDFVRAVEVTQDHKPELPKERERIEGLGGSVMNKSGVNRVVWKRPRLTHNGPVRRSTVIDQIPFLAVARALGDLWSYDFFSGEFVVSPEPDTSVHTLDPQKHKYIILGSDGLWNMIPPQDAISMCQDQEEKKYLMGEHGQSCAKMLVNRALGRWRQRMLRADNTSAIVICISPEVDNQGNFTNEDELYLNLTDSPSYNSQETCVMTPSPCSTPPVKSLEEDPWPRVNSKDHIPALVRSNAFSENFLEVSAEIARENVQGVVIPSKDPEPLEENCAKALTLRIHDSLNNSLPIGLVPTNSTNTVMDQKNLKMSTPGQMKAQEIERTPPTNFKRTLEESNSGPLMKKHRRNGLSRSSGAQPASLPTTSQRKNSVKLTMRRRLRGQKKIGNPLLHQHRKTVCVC
structure (smiles),measurement,setting,value
CNC[C@@H](O)[C@@H](O)[C@H](O)[C@H](O)CO,Potency,[1],inactive
O=C(NOCC1CC1)c1ccc(F)c(F)c1Nc1ccc(I)cc1Cl,Potency,[2],inactive
same,Potency,[3],inactive
same,Potency,[4],inactive
same,Potency,[1],inactive
Cc1cccc(-c2[nH]ncc2-c2ccc3ncccc3n2)n1,outcome,[5],inactive
same,Potency,[2],inactive
same,outcome,[6],inactive
same,Potency,[1],inactive
CCOC(=O)C1=C[C@@H](OC(CC)CC)[C@H](NC(C)=O)[C@@H](N)C1,Potency,[2],inactive
same,Potency,[1],inactive
CN(C)CCc1c[nH]c2ccc(Cn3cncn3)cc12,Potency,[1],inactive
CCOc1cc(CC(=O)N[C@@H](CC(C)C)c2ccccc2N2CCCCC2)ccc1C(=O)O,Potency,[2],inactive
same,Potency,[1],inactive
C[Se]CCC(N)C(=O)O (centres undefined),Potency,[2],inactive
same,Potency,[1],inactive
O=C1NC(=O)C(c2ccccc2[N+](=O)[O-])=C1Nc1ccc(O)c(Cl)c1,outcome,[5],inactive
same,Potency,[7],inactive
same,outcome,[8],inactive
same,Potency,[4],inactive
same,Potency,[1],inactive
COC(=O)C1=C(C)NC(C)=C(C(=O)OC(C)C)C1c1cccc2nonc12 (centres undefined),Potency,[3],inactive
same,Potency,[4],inactive
same,Potency,[1],inactive
Nc1nc(N)c(N=O)c(OCC2CCCCC2)n1,outcome,[5],inactive
same,Potency,[2],inactive
same,Potency,[7],inactive
same,outcome,[8],inactive
same,Potency,[4],inactive
same,outcome,[6],inactive
same,Potency,[1],inactive
C[C@H](Cn1cnc2c(N)ncnc21)OCP(=O)(O)O,Potency,[1],inactive
Nc1nc(OCc2ccccc2)c2[nH]cnc2n1,outcome,[5],inactive
same,Potency,[2],inactive
same,Potency,[7],inactive
same,outcome,[8],inactive
same,Potency,[4],inactive
same,outcome,[6],inactive
same,Potency,[1],inactive
CC(=O)Nc1ccc(O)cc1,Potency,[3],inactive
Oc1ccc2ccccc2c1SSc1c(O)ccc2ccccc12,outcome,[5],inactive
same,outcome,[8],inactive
same,Potency,[4],inactive
CCN(CC)CCOc1ccc(Nc2ncc3cc(-c4c(Cl)cccc4Cl)c(=O)n(C)c3n2)cc1,outcome,[5],inactive
same,Potency,[1],inactive
COc1cc(C(C)=O)ccc1OCCCN1CCC(c2noc3cc(F)ccc23)CC1,Potency,[3],inactive
same,outcome,[9],inactive
same,Potency,[4],inactive
same,Potency,[1],inactive
CC(C)[N+]1(C)[C@@H]2CC[C@H]1CC(OC(=O)C(CO)c1ccccc1)C2 (some centres undefined),Potency,[1],inactive
CC(C)(S)[C@@H](N)C(=O)O,"activity change, negative = inhibition",[2],-26.4% [at 5.1 µM] (inactive)
same,Potency,[1],inactive
CC[C@]1(O)C[C@H]2CN(CCc3c([nH]c4ccccc34)[C@@](C(=O)OC)(c3cc4c(cc3OC)N(C=O)[C@H]3[C@@](O)(C(=O)OC)[C@H](OC(C)=O)[C@]5(CC)C=CCN6CC[C@]43[C@@H]65)C2)C1,Potency,[3],inactive
same,outcome,[9],inactive
same,Potency,[4],0.1 µM (active)
same,Potency,[1],inactive
COC(=O)C1=C(C)NC(C)=C(C(=O)OCCCN2CCC(c3ccccc3)(c3ccccc3)CC2)C1c1cccc([N+](=O)[O-])c1 (centres undefined),Potency,[3],inactive
same,Potency,[4],inactive
same,Potency,[1],inactive
same,Potency,[10],39.8 µM (active)
NC(=NCc1ccccc1)NC(=O)c1nc(Cl)c(N)nc1N,outcome,[5],inactive
same,Potency,[7],inactive
same,outcome,[8],inactive
same,Potency,[4],inactive
same,outcome,[6],inactive
same,Potency,[1],inactive
O=P(O)(O)C(O)(Cn1ccnc1)P(=O)(O)O,"activity change, negative = inhibition",[2],2.74% [at 5.1 µM] (inactive)
same,Potency,[1],inactive
Nc1nc(Cl)nc2c1ncn2[C@H]1C[C@H](O)[C@@H](CO)O1,Potency,[2],inactive
same,Potency,[1],inactive
Clc1ccc(C(Cn2ccnc2)OCc2ccsc2Cl)c(Cl)c1 (centres undefined),Potency,[2],inactive
same,Potency,[3],inactive
same,outcome,[9],inactive
same,Potency,[4],inactive
same,Potency,[1],inactive
CCCCCCCCCCCCCCCCCCCCCCO,Potency,[2],inactive
same,Potency,[1],inactive
CN(C)c1ccc2nc3ccc(=[N+](C)C)cc-3sc2c1,Potency,[2],18.6 µM (active)
same,Potency,[4],inactive
O=C(CS(=O)Cc1ccco1)NCC=CCOc1cc(CN2CCCCC2)ccn1 (centres undefined),Potency,[1],inactive
Cc1ccc(C(=O)c2cc(O)c(O)c([N+](=O)[O-])c2)cc1,Potency,[11],inactive
same,Potency,[3],inactive
same,Potency,[4],inactive
same,Potency,[1],inactive
CCN(CC)C(=S)SSC(=S)N(CC)CC,Potency,[3],inactive
same,outcome,[9],inactive
same,Potency,[7],inactive
same,outcome,[8],inactive
same,Potency,[4],inactive
same,Potency,[12],14.1 µM (active) and inactive
same,outcome,[6],inactive
same,Potency,[1],44.7 µM (active)
same,Potency,[10],28.2 µM (active)
same,Potency,[13],inactive
Cc1cc(C2CCCCC2)n(O)c(=O)c1,Potency,[11],inactive
same,Potency,[3],inactive
same,Potency,[1],inactive
O=C1c2ccccc2-c2n[nH]c3cccc1c23,outcome,[5],inactive
same,Potency,[2],16.5 µM (active)
same,Potency,[7],inactive
same,Potency,[4],inactive
same,Potency,[1],inactive
CC1(C)CCC(C)(C)c2cc(NC(=O)c3ccc(C(=O)O)cc3)ccc21,Potency,[2],inactive
same,Potency,[4],inactive
same,Potency,[1],inactive
same,Potency,[10],inactive
Cc1cc(=O)c2c(O)c3c(O)cc(=O)c4c3c3c(cc(O)c1c23)C(C)(C)C=4O,Potency,[11],inactive
same,Potency,[3],inactive
same,Potency,[4],inactive
same,Potency,[1],inactive
NS(=O)(=O)c1cc(C(=O)O)c(NCc2ccco2)cc1Cl,Potency,[11],inactive
same,Potency,[3],inactive
same,Potency,[4],inactive
same,Potency,[1],inactive
Nc1ccn([C@@H]2O[C@H](CO)[C@@H](O)C2O)c(=O)n1 (some centres undefined),Potency,[2],inactive
same,Potency,[7],inactive
same,outcome,[8],inactive
same,Potency,[4],0.316 µM (active)
same,Potency,[1],inactive
